{"source": "PubChem BioAssay (Tox21)", "note": "Inconclusive results are not listed. Entries that show only a call come without a potency. Values without a mark were called inactive. Activity calls are given as the source filed them. Unless noted, calls come from the whole dose curve; as a rule, active = well fitted cell-killing curve with a large enough effect in the repeat runs; inconclusive = weak or mixed curves; inactive = flat fitted curve, though single readings scatter.", "data": [{"experiment": "qHTS assay to identify small molecule agonists of the progesterone receptor (PR) signaling pathway - cell viability counter screen (AID 1346799; calls by dose curve; note: nearly all actives have a fitted effect of over 45% in size)", "conditions": "PR-UAS-bla HEK293T viability, CellTiter-Glo luminescence, 16 h; series mostly up to 92.4 µM", "how_it_was_run": "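Cytotoxicity measured by CellTiter-Glo luminescence (30 min, RT) in the same wells as the PR beta-lactamase agonist read. Those HEK293T cells had 16 h compound treatment at 37 C in 2% charcoal-stripped FBS medium.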", "values": [{"smiles": "C[C@]12C=CC(=O)C=C1[C@@H](F)C[C@@H]1[C@@H]2[C@@H](O)C[C@@]2(C)[C@H]1CC[C@]2(O)C(=O)CO", "Potency": "inactive"}, {"smiles": "CCCCCCCCCCCCCC(=O)OCC", "Potency": "inactive"}, {"smiles": "CCN1CCN(C(=O)N[C@@H](C(=O)N[C@@H]2C(=O)N3[C@@H]2SC(C)(C)[C@H]3C(=O)O)c2ccccc2)C(=O)C1=O", "Potency": "inactive"}, {"smiles": "CC(=O)O[C@@H]1CC2C3CCc4cc(OC(=O)c5ccccc5)ccc4C3CCC2(C)[C@H]1OC(C)=O", "note": "(stereo partly drawn)", "Potency": "inactive"}, {"smiles": "CCCCCCCCCCCCCCCCN(C)C", "activity change, negative = cytotoxicity": "-6.19% [at 8.39 µM]"}, {"smiles": "CCOC(=O)[C@H](CCc1ccccc1)N[C@H]1CS[C@H](c2cccs2)CN(CC(=O)O)C1=O", "Potency": "inactive"}, {"smiles": "N=C(N)S(=O)O", "Potency": "inactive"}, {"smiles": "CCCCN1C(=O)c2ccccc2C1=O", "Potency": "inactive"}, {"smiles": "CC(C)(O)CCCC1=CCC(C=O)CC1", "note": "(stereo not drawn)", "Potency": "inactive"}, {"smiles": "CCCCOCCCC", "Potency": "inactive"}, {"smiles": "COCc1nnc(-c2ccc[n+]([O-])c2)n1-c1c(Cl)c(Cl)cc2[nH]c(=O)c(=O)[nH]c12", "Potency": "inactive"}, {"smiles": "CC(C)(C)C(=O)CCc1ccc(Cl)cc1", "Potency": "inactive"}, {"smiles": "Cc1ccc(Br)cc1", "Potency": "inactive"}, {"smiles": "CCCCC(CC)COC(=O)CC#N", "note": "(stereo not drawn)", "Potency": "inactive"}, {"smiles": "CCN1CCN(C(=O)N[C@@H](C(=O)N[C@@H]2C(=O)N3C(C(=O)O)=C(CSc4nnnn4C)CS[C@H]23)c2ccc(O)cc2)C(=O)C1=O", "Potency": "inactive"}, {"smiles": "O=C(CCBr)N1CCN(C(=O)CCBr)CC1", "Potency": "inactive"}, {"smiles": "CC/C=C\\CCOC(=O)c1ccccc1", "Potency": "inactive"}, {"smiles": "CCNC(=O)C(C)OC(=O)Nc1ccccc1", "note": "(stereo not drawn)", "Potency": "inactive"}, {"smiles": "CN(C)CCc1c[nH]c2ccc(C[C@H]3COC(=O)N3)cc12", "Potency": "inactive"}, {"smiles": "COC(=O)c1ccc(C(=O)O)cc1", "Potency": "inactive"}, {"smiles": "CC(C)C[P+](C)(CC(C)C)CC(C)C", "Potency": "inactive"}, {"smiles": "O=C(O)/C=C(\\CC(=O)O)C(=O)O", "Potency": "inactive"}, {"smiles": "CCC(C)c1nccnc1OC", "note": "(stereo not drawn)", "Potency": "inactive"}, {"smiles": "Cc1ccc(OC(=O)CC(C)C)cc1", "Potency": "inactive"}]}, {"experiment": "qHTS assay to identify small molecule antagonists of the TGF-beta/Smad signaling pathway - cell viability counter screen (AID 1346824); note: nearly all actives have a fitted effect of over 50% in size", "conditions": "SBE-bla HEK293T viability, CellTiter-Glo luminescence; series mostly up to 76.8 µM", "how_it_was_run": "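SBE-bla HEK 293T cells were plated overnight at 37 C, then given compounds in DMSO plus TGF-beta1 (added as 0.25 ng/mL solution) for 5 hr. After the bla read, CellTiter-Glo was added to the same wells and luminescence read after 30 min at room temperature.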", "values": [{"smiles": "C[C@]12C=CC(=O)C=C1[C@@H](F)C[C@@H]1[C@@H]2[C@@H](O)C[C@@]2(C)[C@H]1CC[C@]2(O)C(=O)CO", "outcome": "inactive"}, {"smiles": "CCN1CCN(C(=O)N[C@@H](C(=O)N[C@@H]2C(=O)N3[C@@H]2SC(C)(C)[C@H]3C(=O)O)c2ccccc2)C(=O)C1=O", "outcome": "inactive"}, {"smiles": "CC(=O)O[C@@H]1CC2C3CCc4cc(OC(=O)c5ccccc5)ccc4C3CCC2(C)[C@H]1OC(C)=O", "note": "(stereo partly drawn)", "outcome": "inactive"}, {"smiles": "CCCCCCCCCCCCCCCCN(C)C", "viability change, negative = cytotoxic": "3.18% [at 6.97 µM]"}, {"smiles": "CC/C=C\\CCCCCCCCCCOC(C)=O", "outcome": "inactive"}, {"smiles": "CCOC(=O)[C@H](CCc1ccccc1)N[C@H]1CS[C@H](c2cccs2)CN(CC(=O)O)C1=O", "outcome": "inactive"}, {"smiles": "CN(C)CCC[C@@]1(c2ccc(F)cc2)OCc2cc(C#N)ccc21", "outcome": "inactive"}, {"smiles": "N=C(N)S(=O)O", "outcome": "inactive"}, {"smiles": "CCCCN1C(=O)c2ccccc2C1=O", "outcome": "inactive"}, {"smiles": "CC(C)(O)CCCC1=CCC(C=O)CC1", "note": "(stereo not drawn)", "outcome": "inactive"}, {"smiles": "CCCCOCCCC", "outcome": "inactive"}, {"smiles": "COc1ccccc1N1CCN(CC(O)COc2cc(OC)c(OC)c(OC)c2)CC1", "note": "(stereo not drawn)", "outcome": "inactive"}, {"smiles": "COCc1nnc(-c2ccc[n+]([O-])c2)n1-c1c(Cl)c(Cl)cc2[nH]c(=O)c(=O)[nH]c12", "outcome": "inactive"}, {"smiles": "CC1(C)S[C@@H]2[C@H](NC(=O)Cc3ccccc3)C(=O)N2[C@H]1C(=O)O", "note": "(tested in a mixture with another compound)", "outcome": "inactive"}, {"smiles": "CC(C)(C)C(=O)CCc1ccc(Cl)cc1", "outcome": "inactive"}, {"smiles": "Cc1ccc(Br)cc1", "outcome": "inactive"}, {"smiles": "CC(O)C(CO)C(C)O", "note": "(stereo not drawn)", "outcome": "inactive"}, {"smiles": "O=C(CCBr)N1CCN(C(=O)CCBr)CC1", "outcome": "inactive"}, {"smiles": "CC/C=C\\CCOC(=O)c1ccccc1", "outcome": "inactive"}, {"smiles": "CCNC(=O)C(C)OC(=O)Nc1ccccc1", "note": "(stereo not drawn)", "outcome": "inactive"}, {"smiles": "COC(=O)c1ccc(C(=O)O)cc1", "outcome": "inactive"}, {"smiles": "CCCCCCCCCCCCCCBr", "outcome": "inactive"}, {"smiles": "CC(C)C[P+](C)(CC(C)C)CC(C)C", "outcome": "inactive"}, {"smiles": "CCC(C)c1nccnc1OC", "note": "(stereo not drawn)", "outcome": "inactive"}, {"smiles": "N#CC1(N)CCCCC1", "outcome": "inactive"}, {"smiles": "Cc1ccc(OC(=O)CC(C)C)cc1", "outcome": "inactive"}, {"smiles": "CCCC(=O)OC", "outcome": "inactive"}, {"smiles": "CC(CC(=O)Cl)CC(C)(C)C", "note": "(stereo not drawn)", "outcome": "inactive"}, {"smiles": "CCC(C)SSC(C)CC", "note": "(stereo not drawn)", "outcome": "inactive"}]}]}
